Measured values published in PubChem BioAssay.
Active and inactive are the calls of the source.

Columns and labels:
[1] = biological target: Albumin (Bos taurus) (UniProt P02769); experiment: bovine serum albumin binders on microarray, profiling panel, artefact control for SMM control protein annotation, biochemical, small-molecule microarray, Alexa647 label, 635/667 nm fluorescence (AID 1118); conditions: BSA-A647 binding, fluorescence 635 nm, higher = more signal;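 note: score merges 667 nm emission intensity and signal-to-noise per printed compound spot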
Sequence of Albumin (Bos taurus) (P02769 whole entry, looked up): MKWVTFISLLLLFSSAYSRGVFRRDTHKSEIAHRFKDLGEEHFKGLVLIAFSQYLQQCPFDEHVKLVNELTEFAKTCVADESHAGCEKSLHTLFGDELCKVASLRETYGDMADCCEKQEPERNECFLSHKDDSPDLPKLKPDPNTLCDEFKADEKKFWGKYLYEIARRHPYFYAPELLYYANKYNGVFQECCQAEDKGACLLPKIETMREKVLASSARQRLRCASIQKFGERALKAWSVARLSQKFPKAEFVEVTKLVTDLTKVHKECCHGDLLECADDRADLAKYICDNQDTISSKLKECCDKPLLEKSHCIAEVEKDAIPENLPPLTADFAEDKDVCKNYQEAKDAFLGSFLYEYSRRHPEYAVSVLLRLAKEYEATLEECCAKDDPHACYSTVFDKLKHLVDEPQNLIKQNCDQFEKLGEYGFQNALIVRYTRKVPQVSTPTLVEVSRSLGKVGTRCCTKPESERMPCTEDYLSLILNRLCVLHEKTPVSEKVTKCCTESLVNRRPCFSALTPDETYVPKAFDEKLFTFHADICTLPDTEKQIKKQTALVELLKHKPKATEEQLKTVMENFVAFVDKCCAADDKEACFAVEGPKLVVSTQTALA

[2] = small-molecule microarray binders of probe aXIP, primary screen, biochemical, NeuroSMM set, 635/667 nm fluorescence (AID 1119); conditions: higher = more signal, called active from +8 up or from −8 down;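 note: probe is the protein aXip251-270 applied at 1 µg/mL to compound-printed slides; binding of probe to printed compounds measured as 667 nm fluorescence plus signal to noise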
[3] = small-molecule binders of probe aNOTCH3, primary screen, biochemical, small-molecule microarray, 635/667 nm fluorescence (AID 1120); conditions: higher = more signal;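 note: probe is a biotin-tagged antibody raised against NOTCH3 rather than NOTCH3 protein; score merges spot fluorescence near 667 nm with spot signal to noise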
[4] = small-molecule binders of probe aNOTCH2, primary screen, biochemical, small-molecule microarray, 635/667 nm fluorescence (AID 1121); conditions: higher = more signal;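 note: score merges feature fluorescence read at 667 nm with its signal to noise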
[5] = biological target: Carbonic anhydrase 2 (Homo sapiens) (UniProt P00918); experiment: CAII small-molecule binders, profiling panel, biochemical, small-molecule microarray, Alexa647-labelled CAII (AID 1122); conditions: CAII-A647 binding fluorescence, higher = more signal
[6] = COS7 lysate on small-molecule microarray, probe aHis, 635 nm (AID 1123); conditions: COS7 cell lysate, fluorescence, higher = more signal;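 note: z-score combines 667nm fluorescence intensity with signal-to-noise per printed compound spot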
[7] = compound binding in COS7 lysate, probe aLAP1, primary screen, cell lysate, small-molecule microarray (AID 1124); conditions: probe aLAP1, fluorescence, higher = more signal;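 note: lysate comes from COS7 cells expressing LAP1 and is applied at 0.3 µg/mL; score merges spot fluorescence near 667 nm with signal-to-noise over triplicate slides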
[8] = test system: Sam68 (KHDRBS1); experiment: Sam68 small-molecule binders, primary screen, biochemical, small-molecule microarray, 635 nm fluorescence (AID 1125); conditions: small-molecule microarray binding, higher = more signal;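 note: score merges 667 nm channel intensity with signal to noise over triplicate slides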
[9] = test system: Chordin-like protein 2 (CHRDL2); experiment: CHRDL2 small-molecule binders, primary screen, biochemical, small-molecule microarray, 635 nm fluorescence (AID 1126); conditions: small-molecule microarray binding, fluorescence 635 nm; higher = more signal;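 note: printed compound slides probed with Chrdl2 protein at 4 µg/mL for 1 h at 4 C; score merges 667 nm emission intensity with signal to noise over three replicate slides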
[10] = biological target: Concanavalin-A (Canavalia ensiformis) (UniProt P02866); experiment: ConA small-molecule binders, primary screen, artefact control for SMM control protein annotation, biochemical, small-molecule microarray, Alexa647 label, 635 nm (AID 1127); conditions: ConA-A647 binding fluorescence, higher = more signal;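 note: z combines 667 nm emission intensity with signal-to-noise across three replicate slides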
Sequence of Concanavalin-A (Canavalia ensiformis) (P02866 whole entry, looked up): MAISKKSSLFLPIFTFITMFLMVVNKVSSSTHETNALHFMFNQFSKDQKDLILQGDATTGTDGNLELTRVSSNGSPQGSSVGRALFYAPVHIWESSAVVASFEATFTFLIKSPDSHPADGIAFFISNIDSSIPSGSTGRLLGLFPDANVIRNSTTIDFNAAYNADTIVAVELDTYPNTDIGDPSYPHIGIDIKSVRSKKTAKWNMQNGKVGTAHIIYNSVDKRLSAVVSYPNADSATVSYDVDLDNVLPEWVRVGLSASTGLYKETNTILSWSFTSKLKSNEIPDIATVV

[11] = anti-His antibody binders, primary screen, artefact control for SMM control protein annotation, biochemical, small-molecule microarray, 635 nm fluorescence (AID 1128); conditions: anti-His Alexa647 antibody binding, higher = more signal;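 note: score merges feature fluorescence with signal-to-noise for each printed compound spot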
[12] = test system: Human papillomavirus type 1a E7 protein (residues 1-88); experiment: HPV1a E7 small-molecule binders, primary screen, biochemical, small-molecule microarray, residues 1-88, 635 nm (AID 1129); conditions: small-molecule microarray binding, fluorescence 635 nm; higher = more signal
[13] = biological target: Focal adhesion kinase 1 (Homo sapiens) (UniProt Q05397); experiment: small-molecule microarray binders of FAK, primary screen, biochemical, 635/667 nm fluorescence, BSA, DTT (AID 1130); conditions: PTK2 binding, 635 nm fluorescence, higher = more signal;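 note: composite of spot emission at 667 nm and signal to noise over triplicate slides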
Sequence of Focal adhesion kinase 1 (Homo sapiens) (Q05397 whole entry, looked up): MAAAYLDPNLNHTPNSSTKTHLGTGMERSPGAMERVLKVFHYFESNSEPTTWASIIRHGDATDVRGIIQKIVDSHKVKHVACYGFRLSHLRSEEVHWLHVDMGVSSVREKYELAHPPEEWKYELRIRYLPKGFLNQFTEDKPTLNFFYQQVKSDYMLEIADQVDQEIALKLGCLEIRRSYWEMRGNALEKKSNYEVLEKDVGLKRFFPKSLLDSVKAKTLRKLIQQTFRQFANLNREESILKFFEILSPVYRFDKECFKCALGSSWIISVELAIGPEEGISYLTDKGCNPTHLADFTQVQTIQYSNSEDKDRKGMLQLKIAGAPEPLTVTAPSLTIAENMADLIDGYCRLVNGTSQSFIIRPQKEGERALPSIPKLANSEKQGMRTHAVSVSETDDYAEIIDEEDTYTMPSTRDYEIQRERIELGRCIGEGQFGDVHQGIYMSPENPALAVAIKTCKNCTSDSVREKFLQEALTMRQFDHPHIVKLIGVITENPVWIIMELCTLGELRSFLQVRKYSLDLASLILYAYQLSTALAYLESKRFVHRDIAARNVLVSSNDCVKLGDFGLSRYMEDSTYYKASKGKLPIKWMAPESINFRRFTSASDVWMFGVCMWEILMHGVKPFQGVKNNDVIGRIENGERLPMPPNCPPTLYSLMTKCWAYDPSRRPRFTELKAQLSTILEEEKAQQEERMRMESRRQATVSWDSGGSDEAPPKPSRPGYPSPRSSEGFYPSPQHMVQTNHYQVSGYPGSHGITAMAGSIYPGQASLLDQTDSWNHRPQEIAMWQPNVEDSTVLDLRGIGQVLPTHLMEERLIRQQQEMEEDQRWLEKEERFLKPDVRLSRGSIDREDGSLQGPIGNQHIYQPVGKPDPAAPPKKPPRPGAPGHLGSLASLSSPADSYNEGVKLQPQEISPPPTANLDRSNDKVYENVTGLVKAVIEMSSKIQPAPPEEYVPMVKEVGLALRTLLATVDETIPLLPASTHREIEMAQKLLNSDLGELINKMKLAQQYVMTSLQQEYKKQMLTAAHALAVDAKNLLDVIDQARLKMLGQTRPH

[14] = test system: Fibrinogen (Alexa647-labelled); experiment: fibrinogen binders on compound microarrays, profiling panel, artefact control for SMM control-protein annotation, biochemical, small-molecule microarray, 635/667 nm fluorescence (AID 1131); conditions: fibrinogen-A647 binding fluorescence, higher = more signal;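 note: z-score merges 667 nm fluorescence with per-spot signal-to-noise over triplicate slides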
[15] = biological target: Follistatin (Homo sapiens) (UniProt P19883); experiment: follistatin binders on small-molecule microarrays, primary screen, biochemical, small-molecule microarray, 635/667 nm fluorescence (AID 1132); conditions: FST binding, 635 nm fluorescence, higher = more signal
Sequence of Follistatin (Homo sapiens) (P19883 whole entry, looked up): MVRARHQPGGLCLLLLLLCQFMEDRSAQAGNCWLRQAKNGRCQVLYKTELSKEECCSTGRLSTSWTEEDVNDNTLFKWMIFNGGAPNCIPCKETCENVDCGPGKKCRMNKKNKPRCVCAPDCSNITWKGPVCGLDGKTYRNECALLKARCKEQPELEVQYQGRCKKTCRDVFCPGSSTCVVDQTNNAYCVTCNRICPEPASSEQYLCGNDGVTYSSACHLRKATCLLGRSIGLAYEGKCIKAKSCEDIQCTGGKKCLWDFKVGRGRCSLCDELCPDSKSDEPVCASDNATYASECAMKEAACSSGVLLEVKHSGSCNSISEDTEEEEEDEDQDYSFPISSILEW

[16] = biological target: Fibroblast growth factor 2 (Homo sapiens) (UniProt P09038); experiment: FGF2 binders on small-molecule microarrays, primary screen, biochemical, small-molecule microarray, 635/667 nm fluorescence (AID 1133); conditions: small-molecule microarray binding, FGF2, fluorescence 635/667; higher = more signal
Sequence of Fibroblast growth factor 2 (Homo sapiens) (P09038 whole entry, looked up): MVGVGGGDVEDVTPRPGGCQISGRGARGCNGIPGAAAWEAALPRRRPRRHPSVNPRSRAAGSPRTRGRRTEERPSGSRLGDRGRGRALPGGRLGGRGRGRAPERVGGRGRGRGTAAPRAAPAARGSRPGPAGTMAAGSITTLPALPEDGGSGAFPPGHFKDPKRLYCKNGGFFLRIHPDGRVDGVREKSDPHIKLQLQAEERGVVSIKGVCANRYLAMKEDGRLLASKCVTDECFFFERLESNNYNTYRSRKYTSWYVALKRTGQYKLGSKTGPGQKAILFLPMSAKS

[17] = mitochondrial membrane potential change in A549 cells, profiling panel, cell-based, JC-1 fluorescence, basal, 24 h, 100 nL (AID 1138); conditions: higher = more signal;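 note: A549 lung adenocarcinoma cells under basal conditions with no added stimulus; test concentration not given here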
[18] = test system: Lefty1; experiment: Lefty1 binders on small-molecule microarrays, primary screen, biochemical, small-molecule microarray, 635/667 nm fluorescence (AID 1139); conditions: small-molecule microarray binding, fluorescence 635/667; higher = more signal
[19] = test system: wheat germ agglutinin (Triticum aestivum), Alexa647-labelled; experiment: wheat germ agglutinin binders on compound microarrays, profiling panel, artefact control for SMM control-protein annotation, biochemical, small-molecule microarray, 635/667 nm fluorescence (AID 1140); conditions: WGA-A647 binding, 635 nm fluorescence, higher = more signal;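 note: score merges 667 nm feature emission with signal to noise over triplicate slides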
[20] = biological target: Luciferin 4-monooxygenase (Photinus pyralis) (UniProt P08659); experiment: firefly luciferase enzyme inhibitors, primary screen, biochemical, luminescence, purified enzyme, 2006 set (AID 1141); conditions: SteadyGlo luminescence, 30 min, higher = more signal, called active from +8 up or from −8 down;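 note: cell-free assay with purified firefly luciferase at 100 ng per well in PBS; test concentration not given here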
Sequence of Luciferin 4-monooxygenase (Photinus pyralis) (P08659 whole entry, looked up): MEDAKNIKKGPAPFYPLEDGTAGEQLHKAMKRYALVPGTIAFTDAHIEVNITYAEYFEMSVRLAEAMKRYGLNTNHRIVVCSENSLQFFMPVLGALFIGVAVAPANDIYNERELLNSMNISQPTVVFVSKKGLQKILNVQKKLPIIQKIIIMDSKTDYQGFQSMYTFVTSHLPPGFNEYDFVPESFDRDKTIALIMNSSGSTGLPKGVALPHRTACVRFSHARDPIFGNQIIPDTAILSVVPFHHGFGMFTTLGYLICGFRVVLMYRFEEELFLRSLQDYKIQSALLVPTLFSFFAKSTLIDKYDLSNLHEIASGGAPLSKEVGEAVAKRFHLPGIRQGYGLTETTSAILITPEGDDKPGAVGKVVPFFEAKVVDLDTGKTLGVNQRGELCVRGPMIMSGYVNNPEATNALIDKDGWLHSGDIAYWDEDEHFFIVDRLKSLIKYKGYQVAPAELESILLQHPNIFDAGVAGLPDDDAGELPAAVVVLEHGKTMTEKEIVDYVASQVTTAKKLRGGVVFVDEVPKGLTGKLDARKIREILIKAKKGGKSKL

Structure (SMILES) | composite z-score [1] | composite Z-score [2] | composite z-score [3] | composite z-score [4] | composite z-score [5] | composite z-score [6] | composite z-score [7] | composite z-score [8] | composite z-score [9] | composite z-score [10] | composite z-score [11] | composite z-score [12] | composite z-score [13] | composite z-score [14] | composite z-score [15] | composite z-score [16] | z-score [17] | composite z-score [18] | composite z-score [19] | z-score [20]
CCN1C(=O)[C@H]2[C@H]3[C@H](O)[C@H](O)CC(=NNC(=O)OCc4ccccc4)[C@@H]3CC[C@H]2C1=O | 0.489 | -0.45 (inactive) | -0.0647 | -0.14 | -0.289 | 0.917 | -0.314 | -0.327 | -0.0079 | 0.145 | 0.545 | -0.513 | -0.116 | 0.315 | 0.0633 | -0.0789 | 0.207 | 0.066 | 0.128 | 0.248 (inactive)
COC(=O)[C@H](C)NC(=O)CCC1CC(OC(=O)NCCc2ccc(F)cc2)CC2(CCCC(COC(=O)NCCOc3ccccc3)O2)O1 (stereo not given in full) | 0.752 | 0.59 (inactive) | -0.029 | -0.0921 | 0.282 | 1.21 | -0.0401 | 1.31 | 1.03 | 1.02 | 0.989 | 1.16 | 0.821 | 0.659 | 0.826 | 0.307 | 1.08 | 1.41 | 0.309 | 0.549 (inactive)
COC(=O)[C@H](C)NC(=O)CCC1CC(OC(=O)NCCc2ccc(F)cc2)CC2(CCCC(COC(=O)NCC3CCCCC3)O2)O1 (stereo not given in full) | 0.0505 | 0.697 (inactive) | -0.0362 | -0.106 | 0.427 | 1.52 | 0.191 | 1.3 | 0.507 | 0.971 | 0.608 | 1.19 | 0.178 | 0.86 | 0.639 | 0.572 | -1.03 | 0.744 | 0.804 | 0.765 (inactive)
C[C@@H]1CC[C@H]2C(=O)O[C@@H](COc3ccc(C(C)(C)C)cc3)CN2[C@H]1c1ccc(Br)cc1 | 0.425 | 0.289 (inactive) | -0.0663 | -0.164 | -0.0795 | 1.39 | 0.21 | 0.292 | 0.329 | 0.721 | -0.0988 | -0.153 | -0.171 | 0.407 | 0.0252 | 0.0914 | 0.784 | 0.135 | 0.0196 | 0.104 (inactive)
COC(=O)[C@@H]1CC[C@H](C)[C@@H](c2ccc(C)cc2)N1C(=O)c1ccc(C=NO[C@@H](C)c2cc(-c3c(C)cc(C)cc3C)no2)cc1 | 0.432 | -0.136 (inactive) | -0.004 | -0.126 | 0.154 | -0.0142 | -0.207 | 1.2 | 0.306 | 0.894 | -0.637 | 0.706 | 0.137 | 0.602 | 0.365 | 0.553 | 1.65 | 0.677 | 0.0859 | 0.195 (inactive)
CCc1cc2c(nc1CC)CCN(CCC(C)=NO[C@@H]1O[C@H](COC(C)=O)[C@@H](OC(C)=O)[C@H](OC(C)=O)[C@H]1OC(C)=O)C2 | 0.314 | -0.0798 (inactive) | 0.105 | -0.0527 | 0.0275 | 1.34 | 0.388 | 1.32 | 0.922 | 0.571 | 0.0815 | 0.286 | 0.0487 | 0.816 | 1.03 | 0.559 | -0.766 | 1.42 | 0.167 | 1.03 (inactive)
